Reference: PubChem BioAssay AID1159580 (chemical genetic matrix, 2015)
“And” between values parts separate entries of the source, which are not always exact repeats. Identical values can stand only once. The whole screen tested about 5,500 compounds, of which about 2,000 (36%) were called active. About 18% were inconclusive and are not listed. Cut-off read from the data, not from the text of the source: active = normalized growth mostly below about 0.91 (no sharp cut-off); inconclusive = no clear call, values can overlap the other calls; inactive = mostly above about 0.92. Some of the results follow.

Assay: chemical genetic growth profiling, strain panel (AID 1159580);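 note: tested at 20 µM; growth read once vehicle control cultures reached saturation at 30 °C; 1 = growth at the plate median or of vehicle wells; lower values mean less growth of the strain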
Details: S. cerevisiae deletion strains, growth OD

Measured: normalized growth

CC(=O)/C=C\[C@@H]1[C@@]2(C)CCCC(C)(C)C2CC[C@@]1(C)O (some centres not stated)
inactive: locus YAL013W, strain DEP1, hits give low values 0.964 | locus YAL021C, strain ccr4, hits give low values 0.989 | locus YAL026C, strain drs2, hits give low values 0.971 | locus YAL030W, strain snc1, hits give low values 0.974 | locus YBL061C, strain skt5, hits give low values 0.983 | locus YBR009C, strain hhf1, hits give low values 0.971 | locus YBR021W, strain FUR4, hits give low values 0.99 | locus YBR023C, strain chs3, hits give low values 0.977 | locus YBR171W, strain sec66, hits give low values 0.96 | locus YBR229C, strain ROT2, hits give low values 0.946 | locus YBR231C, strain swc5, hits give low values 0.988 | locus YBR279W, strain paf1, hits give low values 0.966 | locus YCL011C, strain gbp2, hits give low values 0.966 | locus YCL016C, strain dcc1, hits give low values 0.988 | locus YCL029C, strain bik1, hits give low values 0.985 | locus YCL061C, strain MRC1, hits give low values 0.988 | locus YCL069W, strain vba3, hits give low values 0.949 | locus YCR088W, strain abp1, hits give low values 0.986 | locus YDL005C, strain med2, hits give low values 0.971 | locus YDL035C, strain GPR1, hits give low values 0.963 | locus YDL040C, strain nat1, hits give low values 0.983 | locus YDL074C, strain BRE1, hits give low values 0.901 | locus YDL101C, strain DUN1, hits give low values 0.952 | locus YDL134C, strain PPH21, hits give low values 0.964 | locus YDL185W, strain tfp1, hits give low values 0.966 | locus YDL192W, strain arf1, hits give low values 0.98 | locus YDR001C, strain nth1, hits give low values 0.967 | locus YDR069C, strain doa4, hits give low values 0.973 | locus YDR101C, strain arx1, hits give low values 0.995 | locus YDR137W, strain rgp1, hits give low values 0.902 | locus YDR150W, strain NUM1, hits give low values 0.967 | locus YDR159W, strain sac3, hits give low values 0.922 | locus YDR162C, strain NBP2, hits give low values 0.843 | locus YDR195W, strain ref2 0.955 | locus YDR297W, strain sur2, hits give low values 0.982 | locus YDR318W, strain mcm21, hits give low values 1 | locus YDR334W, strain swr1, hits give low values 0.946 | locus YDR335W, strain msn5, hits give low values 0.981 | locus YDR388W, hits give low values 0.987 | locus YDR392W, strain spt3, hits give low values 0.842 | locus YDR502C, strain sam2, hits give low values 0.951 | locus YEL003W, strain gim4, hits give low values 0.976 | locus YEL037C, strain rad23, hits give low values 0.969 | locus YEL061C, strain CIN8 (second series), hits give low values 0.961 | locus YEL061C, strain CIN8, hits give low values 0.968 | locus YER015W, strain faa2, hits give low values 0.966 | locus YER016W, strain bim1, hits give low values 0.982 | locus YER110C, hits give low values 0.985 | locus YER111C, strain swi4, hits give low values 0.978 | locus YER155C, strain BEM2 (second series), hits give low values 0.982 | locus YER155C, strain BEM2, hits give low values 0.972 | locus YER167W, strain BCK2, hits give low values 0.989 | locus YFR010W, strain ubp6, hits give low values 0.967 | locus YGL078C, strain dbp3, hits give low values 0.968 | locus YGL086W, strain mad1, hits give low values 0.996 | locus YGL167C, strain pmr1, hits give low values 0.971 | locus YGL173C, strain kem1, hits give low values 0.975 | locus YGL227W, strain vid30, hits give low values 0.982 | locus YGL240W, strain doc1, hits give low values 0.976 | locus YGL248W, strain PDE1, hits give low values 0.969 | locus YGL253W, strain hxk2, hits give low values 0.975 | locus YGR078C, strain PAC10, hits give low values 0.963 | locus YGR135W, strain pre9, hits give low values 0.922 | locus YGR229C, strain SMI1, hits give low values 0.933 | locus YGR252W, strain gcn5, hits give low values 1.05 | locus YHR013C, strain ard1, hits give low values 0.964 | locus YHR027C, strain rpn1, hits give low values 0.967 | locus YHR030C, strain SLT2, hits give low values 0.993 and 0.958 | locus YHR079C, strain IRE1 (second series), hits give low values 0.987 | locus YHR079C, strain IRE1, hits give low values 0.989 | locus YHR094C, strain hxt1, hits give low values 0.99 | locus YHR129C, strain ARP1, hits give low values 0.975 | locus YHR142W, strain chs7, hits give low values 0.979 | locus YHR200W, strain rpn10, hits give low values 0.988 | locus YIL066C, strain RNR3, hits give low values 0.953 | locus YIL073C, strain SPO22, hits give low values 1.02 | locus YIL125W, strain kgd1, hits give low values 0.991 | locus YIR030C, strain dcg1, hits give low values 0.978 | locus YJL092W, strain hpr5, hits give low values 0.98 | locus YJL095W, strain BCK1 (second series), hits give low values 0.963 | locus YJL095W, strain BCK1, hits give low values 0.916 and 0.981 | locus YJL115W, strain asf1, hits give low values 0.96 | locus YJL129C, strain trk1, hits give low values 0.957 | locus YJL134W, strain LCB3, hits give low values 0.969 | locus YJL154C, strain vps35, hits give low values 0.973 | locus YJL164C, strain tpk1, hits give low values 0.997 | locus YJL166W, strain qcr8, hits give low values 0.982 | locus YJL168C, strain set2, hits give low values 0.976 | locus YJL187C, strain SWE1 (second series), hits give low values 0.945 | locus YJL187C, strain SWE1, hits give low values 0.969 | locus YJR043C, strain POL32, hits give low values 1.03 | locus YJR066W, strain TOR1, hits give low values 0.951
